Measured values reported in the supplement of paper PMC3545927.
Some of the results follow. The hit rate among all sequences tested is not known here.

Molecular target: furin, P09958
Assay: furin cleavage Z-score vs untreated control; higher = more cleavage, active = 3.5 or more, inactive = 1 or less, 8 variable residues between constant flanks
Method in brief: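 Furin cleavage was scored on 8-mer peptides joined to a cDNA oligonucleotide and bound to magnetic beads at the N-terminus. Digestion with purified furin (1:10 enzyme:substrate, 0.01 ml, 50 mM HEPES pH 7.5, CaCl2, NaCl) lasted 7.5, 15 or 30 min. Freed DNA was tagged with adapters by PCR, sequenced and counted; the cleavage Z-score is the lowess-adjusted log count versus furin-free reactions, scaled by median absolute deviation.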

Chain of furin, P09958 (P09958 whole entry): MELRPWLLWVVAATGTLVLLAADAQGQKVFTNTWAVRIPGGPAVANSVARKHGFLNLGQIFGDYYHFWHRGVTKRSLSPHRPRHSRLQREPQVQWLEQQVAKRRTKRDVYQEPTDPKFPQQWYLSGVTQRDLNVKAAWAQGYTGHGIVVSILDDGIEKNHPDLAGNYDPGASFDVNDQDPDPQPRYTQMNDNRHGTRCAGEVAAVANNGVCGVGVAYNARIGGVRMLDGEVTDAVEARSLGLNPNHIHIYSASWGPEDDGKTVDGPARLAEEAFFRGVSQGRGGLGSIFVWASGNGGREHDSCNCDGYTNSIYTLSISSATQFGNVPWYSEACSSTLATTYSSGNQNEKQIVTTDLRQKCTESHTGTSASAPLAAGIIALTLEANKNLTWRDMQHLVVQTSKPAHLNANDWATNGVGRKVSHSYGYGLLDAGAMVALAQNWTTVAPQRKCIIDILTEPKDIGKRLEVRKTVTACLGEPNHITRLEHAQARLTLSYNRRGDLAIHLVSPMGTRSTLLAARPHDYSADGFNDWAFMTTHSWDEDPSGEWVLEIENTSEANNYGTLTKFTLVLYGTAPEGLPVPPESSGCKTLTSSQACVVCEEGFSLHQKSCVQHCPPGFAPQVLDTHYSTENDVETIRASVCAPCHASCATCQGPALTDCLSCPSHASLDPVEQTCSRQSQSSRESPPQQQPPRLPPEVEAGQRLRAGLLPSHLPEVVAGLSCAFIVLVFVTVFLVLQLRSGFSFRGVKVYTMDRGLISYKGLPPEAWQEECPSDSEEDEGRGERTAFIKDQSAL

CAEVVCHRPSAGNASASA [HC2350]
furin cleavage Z-score (7.5 min): -0.3 (inactive)
furin cleavage Z-score (15 min): 0.778 (inactive)
furin cleavage Z-score (30 min): 0.34 (inactive)

CADWMEECSQAGNASASA [HC1808]
furin cleavage Z-score (7.5 min): 0.73 (inactive)
furin cleavage Z-score (15 min): -0.408 (inactive)
furin cleavage Z-score (30 min): -0.438 (inactive)

CAVVCCSMSMAGNASASA [HC2086]
furin cleavage Z-score (7.5 min): 0.14 (inactive)
furin cleavage Z-score (15 min): -1.35 (inactive)
furin cleavage Z-score (30 min): 0.14 (inactive)

CAVTQRSKRAAGNASASA [FS-388]
furin cleavage Z-score (7.5 min): 10.4 (active)
furin cleavage Z-score (15 min): 9.15 (active)
furin cleavage Z-score (30 min): 7.46 (active)

CAHPQRSKKAAGNASASA [FS-248]
furin cleavage Z-score (7.5 min): -0.0765 (inactive)
furin cleavage Z-score (15 min): 0.432 (inactive)
furin cleavage Z-score (30 min): 1.4

CATQQRSKRAAGNASASA [FS-1496]
furin cleavage Z-score (7.5 min): 7.63 (active)
furin cleavage Z-score (15 min): 7.61 (active)
furin cleavage Z-score (30 min): 6.89 (active)

CAGWLRSKKAAGNASASA [FS-1530]
furin cleavage Z-score (7.5 min): -0.625 (inactive)
furin cleavage Z-score (15 min): -0.994 (inactive)
furin cleavage Z-score (30 min): -0.39 (inactive)

CAVPQSFQVAAGNASASA [HC770]
furin cleavage Z-score (7.5 min): -0.249 (inactive)
furin cleavage Z-score (15 min): -1.95 (inactive)
furin cleavage Z-score (30 min): -0.519 (inactive)

CAPSQRSKRPAGNASASA [FS-477]
furin cleavage Z-score (7.5 min): -0.582 (inactive)
furin cleavage Z-score (15 min): 0.273 (inactive)
furin cleavage Z-score (30 min): -0.55 (inactive)

CAGRKPARLIAGNASASA [HC1447]
furin cleavage Z-score (7.5 min): -1.48 (inactive)
furin cleavage Z-score (15 min): -1.33 (inactive)
furin cleavage Z-score (30 min): -0.697 (inactive)

CARHVRSYNHAGNASASA [FS-2026]
furin cleavage Z-score (7.5 min): 0.349 (inactive)
furin cleavage Z-score (15 min): 0.971 (inactive)
furin cleavage Z-score (30 min): 3.01

CARHVRISRSAGNASASA [FS-708]
furin cleavage Z-score (7.5 min): 10.5 (active)
furin cleavage Z-score (15 min): 10.5 (active)
furin cleavage Z-score (30 min): 7.87 (active)

CAPAGRISRSAGNASASA [FS-835]
furin cleavage Z-score (7.5 min): 6.15 (active)
furin cleavage Z-score (15 min): 10.5 (active)
furin cleavage Z-score (30 min): 8.23 (active)

CAIPLVGAPLAGNASASA [HC229]
furin cleavage Z-score (7.5 min): -1.25 (inactive)
furin cleavage Z-score (15 min): -1.1 (inactive)
furin cleavage Z-score (30 min): -0.498 (inactive)

CAYGVGSSIAAGNASASA [HC512]
furin cleavage Z-score (7.5 min): -0.889 (inactive)
furin cleavage Z-score (15 min): -1.2 (inactive)
furin cleavage Z-score (30 min): 0.412 (inactive)

CALRPRQRRAAGNASASA [FS-360]
furin cleavage Z-score (7.5 min): 7.42 (active)
furin cleavage Z-score (15 min): 7.73 (active)
furin cleavage Z-score (30 min): 6.07 (active)

CAQRQRAKRNAGNASASA [FS-1252]
furin cleavage Z-score (7.5 min): 13.8 (active)
furin cleavage Z-score (15 min): 13.3 (active)
furin cleavage Z-score (30 min): 10.1 (active)

CAKCPCQVPSAGNASASA [HC1216]
furin cleavage Z-score (7.5 min): 0.69 (inactive)
furin cleavage Z-score (15 min): 0.244 (inactive)
furin cleavage Z-score (30 min): -0.458 (inactive)

CAQRQKKVTFAGNASASA [HC1394]
furin cleavage Z-score (7.5 min): 1.32
furin cleavage Z-score (15 min): -2.05 (inactive)
furin cleavage Z-score (30 min): -3.25 (inactive)

CAKCPRQRRAAGNASASA [FS-445]
furin cleavage Z-score (7.5 min): 7.55 (active)
furin cleavage Z-score (15 min): 6.15 (active)
furin cleavage Z-score (30 min): 7.23 (active)

CALTPLRDWAAGNASASA [HC637]
furin cleavage Z-score (7.5 min): -0.181 (inactive)
furin cleavage Z-score (15 min): 1.58
furin cleavage Z-score (30 min): -0.616 (inactive)

CALDPQARVAAGNASASA [HC1493]
furin cleavage Z-score (7.5 min): -1.42 (inactive)
furin cleavage Z-score (15 min): -2.18 (inactive)
furin cleavage Z-score (30 min): -0.348 (inactive)

CALRLRGPRAAGNASASA [FS-943]
furin cleavage Z-score (7.5 min): 4.69 (active)
furin cleavage Z-score (15 min): 3.33
furin cleavage Z-score (30 min): 3.8 (active)

CAISPRQRRAAGNASASA [FS-543]
furin cleavage Z-score (7.5 min): 7.77 (active)
furin cleavage Z-score (15 min): 6.99 (active)
furin cleavage Z-score (30 min): 6.1 (active)

CALRPRFRREAGNASASA [FS-614]
furin cleavage Z-score (7.5 min): 10 (active)
furin cleavage Z-score (15 min): 8.78 (active)
furin cleavage Z-score (30 min): 6.07 (active)

CAARAACRAAAGNASASA [HC1520]
furin cleavage Z-score (7.5 min): -1.54 (inactive)
furin cleavage Z-score (15 min): -0.427 (inactive)
furin cleavage Z-score (30 min): -0.259 (inactive)

CAKIPRFRRIAGNASASA [FS-449]
furin cleavage Z-score (7.5 min): 0.2 (inactive)
furin cleavage Z-score (15 min): 0.191 (inactive)
furin cleavage Z-score (30 min): 2.93

CAPRARCRRAAGNASASA [FS-138]
furin cleavage Z-score (7.5 min): 8.91 (active)
furin cleavage Z-score (15 min): 10.2 (active)
furin cleavage Z-score (30 min): 7.25 (active)

CARRPEGRTWAGNASASA [HC195]
furin cleavage Z-score (7.5 min): -0.89 (inactive)
furin cleavage Z-score (15 min): 0.845 (inactive)
furin cleavage Z-score (30 min): -0.916 (inactive)

CAISGIQYLAAGNASASA [HC1045]
furin cleavage Z-score (7.5 min): -1.05 (inactive)
furin cleavage Z-score (15 min): 0.557 (inactive)
furin cleavage Z-score (30 min): -1.83 (inactive)

CALRWRQRRAAGNASASA [FS-272]
furin cleavage Z-score (7.5 min): 3.83 (active)
furin cleavage Z-score (15 min): 4.93 (active)
furin cleavage Z-score (30 min): 3.79 (active)

CASVWKDLLEAGNASASA [HC1431]
furin cleavage Z-score (7.5 min): -0.463 (inactive)
furin cleavage Z-score (15 min): 0.374 (inactive)
furin cleavage Z-score (30 min): -0.00259 (inactive)

CASSLTVTQLAGNASASA [HC1135]
furin cleavage Z-score (7.5 min): 0.41 (inactive)
furin cleavage Z-score (15 min): -0.51 (inactive)
furin cleavage Z-score (30 min): -0.191 (inactive)

CADVAVLTSMAGNASASA [HC1244]
furin cleavage Z-score (7.5 min): 0.796 (inactive)
furin cleavage Z-score (15 min): 0.438 (inactive)
furin cleavage Z-score (30 min): -0.848 (inactive)

CASVPCSAHLAGNASASA [HC2490]
furin cleavage Z-score (7.5 min): 0.673 (inactive)
furin cleavage Z-score (15 min): 0.436 (inactive)
furin cleavage Z-score (30 min): 1.54

CAASQLSAPSAGNASASA [HC1262]
furin cleavage Z-score (7.5 min): 0.172 (inactive)
furin cleavage Z-score (15 min): 0.594 (inactive)
furin cleavage Z-score (30 min): 2.91

CATTPCNGSWAGNASASA [HC78]
furin cleavage Z-score (7.5 min): -0.41 (inactive)
furin cleavage Z-score (15 min): 0.152 (inactive)
furin cleavage Z-score (30 min): 0.215 (inactive)

CARYISWCLWAGNASASA [HC579]
furin cleavage Z-score (7.5 min): -0.0545 (inactive)
furin cleavage Z-score (15 min): 0.138 (inactive)
furin cleavage Z-score (30 min): 0.846 (inactive)

CAEVVTSTWPAGNASASA [HC2259]
furin cleavage Z-score (7.5 min): -1.41 (inactive)
furin cleavage Z-score (15 min): -0.126 (inactive)
furin cleavage Z-score (30 min): 0.24 (inactive)

CALAQRQRRIAGNASASA [FS-347]
furin cleavage Z-score (7.5 min): 0.264 (inactive)
furin cleavage Z-score (15 min): -0.423 (inactive)
furin cleavage Z-score (30 min): 0.578 (inactive)

CARPQPQRRAAGNASASA [FS-86]
furin cleavage Z-score (7.5 min): 2.58
furin cleavage Z-score (15 min): 5.58 (active)
furin cleavage Z-score (30 min): 5.07 (active)

CAQRQRQRRAAGNASASA [FS-1253]
furin cleavage Z-score (7.5 min): 8.09 (active)
furin cleavage Z-score (15 min): 6.53 (active)
furin cleavage Z-score (30 min): 6.09 (active)

CARLKRRVKSAGNASASA [FS-2351]
furin cleavage Z-score (7.5 min): 4.89 (active)
furin cleavage Z-score (15 min): 6 (active)
furin cleavage Z-score (30 min): 4.82 (active)

CARLKKKVKQAGNASASA [FS-3196]
furin cleavage Z-score (7.5 min): -1.36 (inactive)
furin cleavage Z-score (15 min): -0.919 (inactive)
furin cleavage Z-score (30 min): 0.354 (inactive)

CARLKRRLVPAGNASASA [FS-2708]
furin cleavage Z-score (7.5 min): 2.61
furin cleavage Z-score (15 min): 4.61 (active)
furin cleavage Z-score (30 min): 5.01 (active)
